Data on 40 molecules can be found in PubChem BioAssay (NCATS).

Results filed as inconclusive are left out. Where a call stands in place of a potency, no number is given. Calls of active or inactive are those of the source. Calls follow the shape of the dose curve; as a rule, active = well fitted inhibition curve with a large enough effect; inconclusive = small, poorly fitted or top-dose-only effect; inactive = no such curve, though single readings can be large or run the other way.
Potency is read from the fitted curve at half-maximal effect.

For the assay, the system named is Zika virus NS2B-NS3 protease (linked construct). Nature of the assay: Primary screen NINDS Rhodamine qHTS for Zika virus inhibitors (AID 1347160). Also: nearly all actives have a fitted effect of over 55% in size. To be noted: purified NS2B-NS3 protease, Rhodamine110 substrate fluorescence; series mostly up to 33.1 µM. The source says:
Avindra Nath, Ph.D., National Institute of Neurological Disorders and Stroke (NINDS), Bethesda, MD
Radhakrishnan Padmanabhan, Ph.D., Georgetown University (GU), Washington D.C.
Zika Virus causes congenital defects, including microcephaly and is associated with Guillain-Barre syndrome, eningoencephalitis and myelitis in infected adult. […] Using a target-based approach, we hope to establish a screening paradigm to uncover novel, cell-active NS2B-NS3 protease (Zika Virus) specific inhibitors from NCATS' collection of small molecules using qHTS.
Four assay panel was created to identify potential Zika Virus inhibitors. Namely, (1) GU unlinked NS2B-NS3 AMC tagged protease qHTS, (2) GU unlinked NS2B-NS3 Rhodamine tagged protease qHTS, (3) NINDS linked NS2B-NS3 AMC tagged protease qHTS, (4) NINDS linked NS2B-NS3 Rhodamine tagged protease qHTS. Active compounds were re-acquired and re-screened to confirm inhibition. Inhibitors were further screened against various confirmatory and counterscreens in dose response format.
Early Translation Branch (ETB)
National Center for Advancing Translational Sciences (NCATS), Rockville, MD
National Institute of Health (NIH), Bethesda, Maryland
For the linked assay, Nath lab (NINDS) provided the purified linked NS2B-NS3 protease which is consists of hydrophilic domain of NS2B linked to the NS3 protease domain by a flexible (-[…]-) linker. Control compound aprotinin is obtained from Thermo Scientific (#78432; Waltham, Massachusetts). Rhodamine110 substrate ([N-Cbz]-Nle-Lys-Arg-Arg-Rhod110-Arg-Arg-Lys-Nle-[N-Cbz]) was purchased from either Genscript or Bachem.
1536-well Protease (Rhodamine110 Substrate) Assay:
Briefly, 3 microL of enzyme (25 nM final concentration), in assay buffer (10 mM Tris-HCl pH 8.0 with 0.01% Tween 20) were dispensed into a 1,536-well solid-bottom black plate (Greiner Bio One, Monroe, NC). Twenty-three nL of compounds (final concentration range 7.28 nM to 114 microM) or control Aprotinin (final concentration range 3.47 nM to 114 microM) were transferred via Wako Pin-tool (Wako Automation, Richmond, VA). Samples were incubated (room temperature, protected from light) for 15 minutes followed by a 1 microL Rhodamine110 substrate addition (1.5 microM final concentration). Plates were then immediately read on a ViewLux High-throughput CCD imager (PerkinElmer, Waltham, MA) equipped with FITC fluorescence optics (480(20) nm excitation, 540(25) nm emission), then incubated (room temperature, protected from light) for 15 minutes (~15% conversion). The change in fluorescence intensity over the 15-minute reaction period was normalized against no-inhibitor and no-enzyme controls and the resulting percent inhibition data were fitted to a 4-parameter Hill equation. Aprotinin was used as intraplate control.
In general terms: qHTS replaces the single test concentration by a dilution series.
For the molecule `Cc1ccc2nc(NC(=O)CSc3nc4c(c(=O)n3-c3ccc(F)cc3)SCC4)sc2c1`, the Potency result is “inactive”.

As to `C=C1C(=O)O[C@@H]2/C=C(\C)CC/C=C(\C(=O)O[C@@H]3O[C@H](CO)[C@@H](O)[C@H](O)[C@H]3O)CC[C@@H]12`, the Potency result was “inactive”. In the case of `C=C(C(=O)O)[C@@H]1CC[C@@]2(C)CC[C@@H](O)C(=C)C2C1` (stereo not given in full) it was “inactive”. The result for `CC(CC12CCCN1C(=O)C1CCCN1C2=O)OC(N)=O` (stereo not given) reads “inactive”; that for `COc1cc2c(cc1O)C(c1ccc(O)cc1)C(C)C(C)C2` (stereo not given), “inactive”. In the case of `CC(=O)c1ccc(O[C@@H]2OC[C@@H](O)[C@H](O)[C@H]2O[C@]2(CO)O[C@H](CO)[C@@H](O)[C@@H]2O)c(O)c1` it was “inactive”. Regarding `CC1=C2CC(O)(C(C)(C)O)C(O[C@@H]3O[C@H](CO)[C@@H](O)[C@H](O)[C@H]3O)CC(C)C2CC1=O` (stereo not given in full), the Potency entry was “inactive”.

For `CC1=CC(=O)C(=C(C)C)CC2C(C)(O)CCC12O` (stereo not given), the Potency result is “inactive”. The result for `Cc1ccc2[nH]c(=O)c(C3=NN(C(=O)CCC(=O)O)C(c4ccc(Br)cc4)C3)c(-c3ccccc3)c2c1` (stereo not given) reads 3.16 µM (active). In the case of `COc1c2ccoc2nc2c(OC)c(O[C@@H]3O[C@@H](C)[C@H](O)[C@@H](O[C@@H]4O[C@H](CO)[C@@H](O)[C@H](O)[C@H]4O)[C@H]3OC(C)=O)ccc12` it was “inactive”; in that of `CC(=O)C1CCC(=O)N1Cc1ccccc1` (stereo not given), “inactive”. In the case of `C=C1CCC2C(C)(C(=O)O)CCCC2(C)C1CC/C(C)=C\CO` (stereo not given) it was “inactive”; in that of `CC1CCC2C(C(=O)O)=CC3(O)CC(C)(C)CC123` (stereo not given), “inactive”. With `COc1cc2c(cc1O)CC(O)(CO)C(CO)C2c1ccc(OC2OC(CO)C(O)C(O)C2O)c(OC)c1` (stereo not given), the Potency result is “inactive”. The result for `CN1C(=O)N(c2cc(Cl)cc(Cl)c2)C(=O)[C@@]1(C)Cc1ccc(Br)cc1` reads “inactive”; that for `Nc1c(-c2ccccc2)nc(Cl)c2c(O)n[nH]c(=O)c12`, “inactive”; that for `CC(=O)NCC1CN(c2ccc(-c3ccc(CNCc4cn[nH]n4)cc3)c(F)c2)C(=O)O1` (stereo not given), “inactive”. Consider `Cc1ncc([N+](=O)[O-])n1C[C@H](O)CN1CCOCC1`, for which the Potency entry is “inactive”. Regarding `CC1OC(OC2C(OC3C(O[C@H]4CC[C@@]5(C)C(CC[C@]6(C)C5C(=O)CC5=C7CC(C)(C)CC(O)[C@]7(C)CC[C@]56C)C4(C)C)OC(C(=O)O)C(O)C3O)OCC(O)C2O)C(O)C(O)C1O` (stereo not given in full), the Potency result is “inactive”. The result for `CC(C)C1(O)NC(=O)C(CC2(O)c3ccccc3N3C(=O)C(C)(C)NC32)n2c1nc1ccccc1c2=O` (stereo not given) reads “inactive”; that for `CC(=O)OCC(Cc1ccccc1)NC(=O)C(Cc1ccccc1)NC(=O)c1ccccc1` (stereo not given), “inactive”. In the case of `CC(C)=CC[C@H]1O[C@]2(O)C([C@H]3CCC4[C@@]5(C)CC[C@H](O[C@@H]6O[C@H](CO)[C@H](O)[C@H](O[C@@H]7O[C@H](CO)[C@@H](O)[C@H](O)[C@H]7O)[C@H]6O[C@@H]6O[C@@H](C)[C@H](O)[C@@H](O)[C@H]6O)C(C)(C)C5CC[C@@]4(C)[C@]3(C)[C@H]2O)[C@@]1(C)O` (stereo not given in full) it was “inactive”; in that of `O=C(O)CC1(O)C(=O)Nc2ccccc21` (stereo not given), “inactive”; in that of `CC(C)C1NC(=O)C(CC2(O)c3ccccc3N3C(=O)C(Cc4ccccc4)NC32)NC1=O` (stereo not given), “inactive”. The result for `CC(=O)OC1C(C)C2C(OC3OC(CO)C(O)C(O)C3O)OC=C(C(=O)O)C2C1OC(=O)c1ccccc1` (stereo not given) reads “inactive”; that for `Cc1cc(OCCN2CCOCC2)nn1-c1ccc2ccccc2c1`, “inactive”. Consider `C/C=C/C=C/C=C/C(=O)N(C)C(C(=O)NC(C)C(=O)N1CCCC1C(N)=O)C(C)C` (stereo not given), for which the Potency entry is “inactive”. `COC(=O)C1=CO[C@@H](O[C@@H]2O[C@H](CO[C@@H]3O[C@H](CO)[C@@H](O)[C@H](O)[C@H]3O)[C@@H](O)[C@H](O)[C@H]2O)[C@@H]2C(CO)=CC[C@H]12`: the Potency result is “inactive”. Take `C=C1CC23CC1CCC2C12OC(=O)C(C)(C(O)C(O)C1O)C2C3C(=O)O` (stereo not given): the Potency result is “inactive”. In the case of `COc1cc([C@@H](O[C@@H]2O[C@H](CO)[C@@H](O)[C@H](O)[C@H]2O)[C@@H]2CO[C@H](c3ccc(O)c(OC)c3)[C@H]2CO)ccc1O` it was “inactive”; in that of `CC(C)=CCC[C@](C)(O[C@@H]1O[C@H](CO)[C@@H](O)[C@H](O)[C@H]1O)[C@H]1CC[C@]2(C)[C@@H]1[C@H](O)CC1[C@@]3(C)CC[C@H](O)C(C)(C)C3[C@@H](O[C@@H]3O[C@H](CO)[C@@H](O)[C@H](O)[C@H]3O[C@@H]3O[C@@H](C)[C@H](O)[C@@H](O)[C@H]3O)C[C@]12C` (stereo not given in full), “inactive”; in that of `Cc1occc(=O)c1O[C@@H]1O[C@H](CO)[C@@H](O)[C@H](O)[C@H]1O`, “inactive”. The result for `C[C@@H]1C(=O)O[C@H]2[C@H]1CC[C@@]1(C)C(=O)C=C[C@@](C)(O)[C@H]21` reads “inactive”; that for `CCCCC(=O)N1c2ccccc2NC2=C(C(=O)CCC2)C1c1ccccc1Cl` (stereo not given), “inactive”; that for `C/C=C(\C)C(=O)OCC1OC(OCC2OC(OC3(CO)OC(CO)C(O)C3O)C(O)C(O)C2O)C(O)C(O)C1O` (stereo not given), “inactive”. The result for `Cc1noc2c1-c1ccccc1C(c1ccc(Cl)cc1)=N[C@H]2CC(N)=O` reads “inactive”; that for `CC1OC(O[C@@H]2[C@@H](O)[C@H](OC(=O)[C@]34CCC(C)(C)C[C@H]3C3=CCC5[C@@]6(C)CC[C@H](O[C@@H]7O[C@H](C(=O)O)[C@@H](O)[C@H](O[C@@H]8OC[C@@H](O)[C@H](O)[C@H]8O)[C@H]7O[C@@H]7O[C@H](CO)[C@H](O)[C@H](O)[C@H]7O)[C@@](C)(C=O)C6CC[C@@]5(C)[C@]3(C)C[C@H]4O)O[C@H](C)[C@@H]2OC2OC(C)C(OC3OCC(O)C(O)C3O)C(O)C2O)C(O)C(O)C1O` (stereo not given in full), “inactive”; that for `CC1CC(O)/C=C/C(O)/C=C\C(=O)O1` (stereo not given), “inactive”. Take `C[C@]1(OC(=O)/C=C/c2ccc(O)cc2)C[C@@H](O)[C@]2(O)C=CO[C@@H](O[C@@H]3O[C@H](CO)[C@@H](O)[C@H](O)[C@H]3O)C12` (stereo not given in full): the Potency entry was “inactive”. In the case of `C/C=C1/[C@H](O[C@@H]2O[C@H](CO)[C@@H](O)[C@H](O)[C@H]2O)OC=C(C(=O)OC)[C@H]1CC(=O)OCCc1ccc(O)c(O)c1` it was “inactive”.
